The values below come from PubChem BioAssay.

The source made the active and inactive calls.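 Rule for the calls, unless noted: active = inhibition above 20% together with a positive visual image hit; inconclusive = visual image hit but inhibition not above 20%; inactive = no visual image hit.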

Assay [1] is described as follows: inhibitors of TNFa-induced NFkB p65 translocation, primary screen, imaging, HUVEC, MLSMR starter and 10KST1 sets (AID 438).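 For inhibition: signal is the nuclear over cytoplasmic p65 intensity ratio per well.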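 Note: compound added about 3h40 before a 20 min TNFalpha stimulation.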 Conditions: HUVEC TNFa-induced p65 nuclear translocation; cell count: measured here: nuclei count (cytotoxicity indicator), at 2.08 µM; inhibition: at 2 µM, stronger effect = higher value, 0% TNFa-plus-vehicle, 100% no-TNFa wells.
The nature of assay [2]: inhibitors of mutant huntingtin aggregation, primary screen, imaging, exon1htt(103Q)mCFP cells, high-content imaging (AID 483;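 active = visual image review flags a hit and inhibition of aggregation exceeds 20%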;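 note: compound exposure lasted 3 days before fixation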;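 for nuclei count: percent of the per-plate median nuclei count of sample wells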). Conditions: exon1htt(103Q)mCFP cell line, aggregate imaging, at 2 µM; inhibition of aggregation: stronger effect = higher value; nuclei count: measured here: cell count, toxicity.
Assay [3] can be described thus: inhibitors of E-selectin induction by TNFa, primary screen, imaging, HUVEC, immunofluorescence, MLSMR starter and 10KST1 sets (AID 487;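 active = visually confirmed hit in the image check and inhibition above 20%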;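 for inhibition: signal is fraction of cell area covered by stained E-selectin grains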;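 for nuclei count: 100% = median nuclei count of all wells on the same plate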). Particulars: HUVEC TNFalpha-induced E-selectin immunofluorescence imaging, at 2 µM; inhibition: stronger effect = higher value; nuclei count: measured here: cell number, toxicity.
The nature of assay [4]: DUSP6 inhibitors restoring Erk phosphorylation by chemical complementation, primary imaging in DUSP6-transfected HeLa (AID 609;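 active = compounds giving at least 50% inhibition in the cell-based MKP-3 phosphatase rescue imaging test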;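 for inhibition: phospho-Erk level distribution per well compared with pooled transfected vehicle control wells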). Particulars: HeLa MKP-3 transfected, phospho-Erk imaging KS statistic, at 10 µM, cells stimulated with TPA for 15 min.
The target in assay [5] is Dual specificity protein phosphatase 6 (Homo sapiens) (UniProt Q16828). Described as above. Particulars: HeLa MKP-3 transfected, phospho-Erk imaging KS statistic; at 10 µM; stronger effect = higher value; cells stimulated with TPA for 15 min.
Chain of Dual specificity protein phosphatase 6 (Homo sapiens) (Q16828 whole entry, looked up): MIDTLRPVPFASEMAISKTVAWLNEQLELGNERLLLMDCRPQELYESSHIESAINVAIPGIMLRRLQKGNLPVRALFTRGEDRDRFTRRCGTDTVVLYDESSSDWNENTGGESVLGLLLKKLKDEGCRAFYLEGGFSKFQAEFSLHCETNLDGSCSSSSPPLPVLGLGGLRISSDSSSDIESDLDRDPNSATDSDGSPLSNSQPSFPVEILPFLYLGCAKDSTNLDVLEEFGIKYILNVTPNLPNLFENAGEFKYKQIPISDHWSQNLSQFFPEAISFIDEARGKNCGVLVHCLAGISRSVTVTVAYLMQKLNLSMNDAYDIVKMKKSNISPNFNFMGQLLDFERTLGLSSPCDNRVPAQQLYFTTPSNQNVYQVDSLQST
In assay [6] the target is Voltage-gated potassium channel subunit beta-2 (Rattus norvegicus) (UniProt P62483). Briefly: KvBeta enzyme negative modulators, primary screen, biochemical, NADPH fluorescence (AID 622;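 active = fluorescence slope higher than the sample average by over 3 SD, cut at about -0.22 in these data, passing the limit was not always enough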;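 note: slope of raw intensity against log time taken from 70 to 1610 s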). Conditions: recombinant KvBeta, 4-cyanobenzaldehyde reduction, at 10 µM, stronger effect = higher value.
Chain of Voltage-gated potassium channel subunit beta-2 (Rattus norvegicus) (P62483 whole entry, looked up): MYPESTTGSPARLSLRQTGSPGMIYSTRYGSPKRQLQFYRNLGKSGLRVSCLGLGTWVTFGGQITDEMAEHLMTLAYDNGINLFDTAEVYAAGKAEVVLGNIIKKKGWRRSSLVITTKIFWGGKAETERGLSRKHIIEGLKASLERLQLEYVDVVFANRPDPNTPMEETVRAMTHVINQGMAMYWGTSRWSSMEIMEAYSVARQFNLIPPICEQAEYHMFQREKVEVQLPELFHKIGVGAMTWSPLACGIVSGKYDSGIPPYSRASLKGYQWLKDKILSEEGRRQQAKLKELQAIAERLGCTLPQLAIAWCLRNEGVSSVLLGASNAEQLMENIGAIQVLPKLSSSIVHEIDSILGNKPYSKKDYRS
For assay [7] the target is unchanged. Briefly: KvBeta positive modulators, primary screen, biochemical, NADPH fluorescence (AID 623;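 active = NADPH fluorescence slope more negative than the mean of all samples by about 3 SD, 99.7% confidence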;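 note: fluorescence intensity change per second fitted from 20 to 320 s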). Conditions: Recombinant KvBeta, NADPH fluorescence decrease slope, 10 min; at 10 µM; stronger effect = lower value.
The target of assay [8] is Alpha-2C adrenergic receptor (Homo sapiens) (UniProt P18825). Briefly: modulators of alpha2C/GIRK thallium flux, primary screen, cell-based, HEK293 alpha2C/GIRK1/2 (AID 624;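 active = fluorescence slope after compound addition differing from the mean of all screened samples at 99.7% confidence, in either direction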;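 note: slope of fluorescence ratio to pre-addition baseline per second over 15 to 24 s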). Particulars: thallium flux BTC fluorescence, at 10 µM, actives lie on both sides.
Chain of Alpha-2C adrenergic receptor (Homo sapiens) (P18825 whole entry, looked up): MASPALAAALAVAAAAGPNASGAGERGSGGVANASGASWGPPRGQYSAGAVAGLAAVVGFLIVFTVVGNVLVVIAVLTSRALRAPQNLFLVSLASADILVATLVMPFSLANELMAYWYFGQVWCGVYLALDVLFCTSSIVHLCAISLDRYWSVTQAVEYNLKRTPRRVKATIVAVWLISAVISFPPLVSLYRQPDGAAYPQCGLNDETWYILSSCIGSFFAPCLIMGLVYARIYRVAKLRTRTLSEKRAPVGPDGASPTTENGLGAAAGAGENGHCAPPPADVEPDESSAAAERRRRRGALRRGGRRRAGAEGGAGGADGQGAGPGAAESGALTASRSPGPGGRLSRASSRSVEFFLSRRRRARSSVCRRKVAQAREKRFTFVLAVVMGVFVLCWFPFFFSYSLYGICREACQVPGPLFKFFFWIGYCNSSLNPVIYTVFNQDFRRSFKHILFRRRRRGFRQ
Assay [9] is described as follows: inhibitors of Chlamydomonas gravitaxis, primary screen, whole organism, Chlamydomonas reinhardtii, WT vs cilia-less mutant, absorbance, 96-well (AID 463189;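 active = inhibition at or above 50% relative to wild type and mutant plate controls; inactive = inhibition below 50%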;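 note: 0% = wild type cc124 cells in DMSO and 100% = ciliumless bld1 mutant cells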). Conditions: OD600 absorbance, 2 days, at 10 µM, stronger effect = higher value.
Assay [10] in a line: inhibitors of Sendai virus-induced IRF3 signaling, primary screen, TLR/RLR signaling modifier project, cell-based, Sendai virus stimulus, luciferase, 10K MLSCN set (AID 602276;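 active = inhibition at or above 50% at 10 µM; inactive = inhibition below 50%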;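 note: firefly luciferase from ISG56 promoter only with Renilla not read in this screen; 0% = Sendai virus plus DMSO and 100% = medium plus DMSO without virus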). Conditions: HEK293 RL24 IRF3 luciferase reporter, at 10 µM, stronger effect = higher value.
Assay [11] is described as follows: inhibitors of poly I:C-induced TLR3 signaling, primary screen, cell-based, poly I:C stimulus, luciferase, 10K MLSCN set (AID 602277;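 active = inhibition of the reporter signal at or above 50%; inactive = inhibition below 50%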). Particulars: HEK293-TLR3 RL24 IRF3 luciferase reporter, at 10 µM, stronger effect = higher value. In general terms: A reporter such as luciferase makes a cellular process visible.
The target of assay [12] is Muscarinic acetylcholine receptor M4 (Homo sapiens) (UniProt P08173). Briefly: compounds altering M4/GIRK thallium flux, either direction, primary screen, M4 allosteric agonist project, cell-based, HEK293 M4/GIRK, BTC-AM (AID 625;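 active = fluorescence slope after compound addition differing from the mean of all tested samples at 99.7% confidence, mostly higher but some lower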;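 note: thallium influx through GIRK channels coupled to M4 in HEK293 cells with BTC-AM dye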). Particulars: at 10 µM, actives lie on both sides.
Chain of Muscarinic acetylcholine receptor M4 (Homo sapiens) (P08173 whole entry, looked up): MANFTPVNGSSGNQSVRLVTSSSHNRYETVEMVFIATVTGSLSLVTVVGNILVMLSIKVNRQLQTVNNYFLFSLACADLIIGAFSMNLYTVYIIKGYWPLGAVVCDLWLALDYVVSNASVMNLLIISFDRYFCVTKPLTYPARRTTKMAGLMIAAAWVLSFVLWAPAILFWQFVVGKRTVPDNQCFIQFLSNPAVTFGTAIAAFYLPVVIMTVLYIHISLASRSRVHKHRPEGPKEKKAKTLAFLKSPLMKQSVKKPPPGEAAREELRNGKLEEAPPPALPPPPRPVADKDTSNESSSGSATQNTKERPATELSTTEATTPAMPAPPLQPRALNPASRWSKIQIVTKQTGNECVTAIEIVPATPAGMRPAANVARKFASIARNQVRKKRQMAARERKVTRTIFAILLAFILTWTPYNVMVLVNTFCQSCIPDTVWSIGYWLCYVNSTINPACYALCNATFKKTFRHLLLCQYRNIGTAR
A short description of assay [13]: inhibitors of larval lipid processing in zebrafish, primary screen, whole organism, PED6 fluorescence, gall bladder and intestine (AID 686;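 active = a full or partial loss of lipid-probe fluorescence in the fish gall bladder, intestine or both, judged by eye; inactive = no fluorescence loss, or compound toxic to the fish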;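 note: larvae 5 to 7 days old with five fish per well; signal comes from phospholipase A2 cleavage of quenched PED6 carried via bile; overnight exposure to compound and PED6 before scoring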). Particulars: Zebrafish larvae PED6 lipid processing, fluorescence scoring; screened at 20 µM (by protocol).
Where [14] appears, read: measured here: cell density z-score.
[15] abbreviates: measured here: nuclear c-Myc green intensity z-score.
The mark [16] stands for this setting: measured here: nuclear pErk red intensity z-score, stronger effect = higher value.

As a reminder, the inhibition is the drop in the measured response relative to a control, in per cent. Consider `CCOc1ccc(C2/C(=C(/O)c3ccc(OC)cc3)C(=O)C(=O)N2c2cc(C)on2)cc1OC` (stereo not given), for which the cell count in [1] was determined as 314. The inhibition in assay [1] was -5.2% (inactive); in [3], -84.6% (inactive); in assay [5], -5.26% (inactive); in assay [9], -9.21% (inactive); in assay [10], -8.23% (inactive); in assay [11], -11.7% (inactive). In assay [2], the inhibition of aggregation is 2.5% (inactive). The nuclei count in assay [2] stood at 87.7%; in assay [3] it was 122%. The z-score in [4] (setting [14]) is 0.762; in assay [4] (setting [15]), 0.679; in assay [4] (setting [16]) it was -1.01. Moreover, the fluorescence slope in assay [6] was -0.434 (inactive). Besides, in assay [7], the NADPH fluorescence slope is -0.000115 (inactive). Moreover, the slope in assay [8] is 0.00335 (inactive).

For `CC(NC(=O)Nc1nccs1)(C(F)(F)F)C(F)(F)F`, the cell count in assay [1] came to 649. For the same compound, the inhibition in assay [1] is -2.2% (inactive); in assay [3], -11.3% (inactive); in assay [5] it was -0.233% (inactive); in assay [9], -9.58% (inactive); in assay [10], 1.15% (inactive); in [11], 56.3% (active). Moreover, in [2], the inhibition of aggregation was 0.8% (inactive). The nuclei count in assay [2] stood at 108%; in assay [3] it was 107%. The z-score in assay [4] (setting [14]) was -0.519; in assay [4] (setting [15]), -0.302; in [4] (setting [16]), -0.913. The fluorescence slope was -0.47 (inactive) in assay [6] and 0.00776 (inactive) in assay [12]. The NADPH fluorescence slope in [7] was -3.5e-05 (inactive). The slope in [8] was 0.00627 (inactive). For the same compound, the result in assay [13] was inactive.

As for `Cc1oc2nc(SCCCC(=O)NCCCO)nc(N)c2c1C`, the cell count in assay [1] was 507. Further, the inhibition in [1] was -4.5% (inactive); in assay [3], -109% (inactive); in assay [5], 3.56% (inactive); in assay [9], 0.255% (inactive); in assay [10] it was 12.9% (inactive); in assay [11], 12.8% (inactive). Further, in assay [2], the inhibition of aggregation is 21.9% (inactive). For the same compound, the nuclei count in [2] came out at 90.5%; in assay [3], 116%. In addition, the z-score was 0.495 in assay [4] (setting [14]), 0.376 in [4] (setting [15]) and -1.33 in [4] (setting [16]). The fluorescence slope in assay [6] is -0.522 (inactive). Moreover, the NADPH fluorescence slope in assay [7] was -1.7e-05 (inactive). Moreover, in assay [8], the slope was 0.00668 (inactive).

On to `Cc1cc(=O)oc2c(CN3CCN(C)CC3)c(O)c(Cl)cc12`, for which the cell count in [1] is 494. The inhibition in assay [1] is -13.9% (inactive); in [3] it was -17.2% (inactive); in assay [5], 1.48% (inactive); in [9], -9.73% (inactive); in [10], 14.9% (inactive); in [11], 17.6% (inactive). The inhibition of aggregation in assay [2] is 0.1% (inactive). The nuclei count in [2] stood at 101%; in [3], 105%. The z-score in [4] (setting [14]) was -0.81; in assay [4] (setting [15]) it was -0.0591; in assay [4] (setting [16]), -0.654. Moreover, in assay [6], the fluorescence slope is -0.0297 (active). Further, the NADPH fluorescence slope in assay [7] was 2e-05 (inactive). Besides, in assay [8], the slope is 0.00763 (inactive).

Take `Cc1ccc(S(=O)(=O)N2CCN(c3nc(C(C)C)c4c(c3C#N)CC(C)(C)OC4)CC2)cc1`: the cell count in assay [1] was 604. The inhibition was -7.5% (inactive) in [1]; -19.5% (inactive) in assay [3]; 5.35% (inactive) in [5]; -7.57% (inactive) in assay [9]; -1.31% (inactive) in assay [10]; 44.4% (inactive) in [11]. Moreover, the inhibition of aggregation in assay [2] was -19.5% (inactive). The nuclei count in assay [2] is 102%; in [3], 120%. For the same compound, the z-score in [4] (setting [14]) is 0.934; in assay [4] (setting [15]), 0.596; in assay [4] (setting [16]), -1.08. For the same compound, the fluorescence slope in assay [6] was -0.441 (inactive); in assay [12], 0.00645 (inactive). For the same compound, in assay [7], the NADPH fluorescence slope is -8.5e-05 (inactive). Besides, the slope in assay [8] is 0.00654 (inactive). Further, the outcome in assay [13] is “inactive; toxic”.

Consider `CCn1cc(C(=O)O)c(=O)c2cc(F)c(N3CCNCC3)nc21`, for which the cell count in assay [1] is 528. The inhibition is -1.9% (inactive) in assay [1]; -53.3% (inactive) in assay [3]; 7.39% (inactive) in assay [5]; -14% (inactive) in assay [9]; 3% (inactive) in assay [10]; 17.6% (inactive) in assay [11]. Moreover, in [2], the inhibition of aggregation is -5% (inactive). For the same compound, the nuclei count in assay [2] is 88.6%; in assay [3] it was 92.8%. Also, the z-score is 1.02 in assay [4] (setting [14]), -0.267 in assay [4] (setting [15]) and -1.93 in assay [4] (setting [16]). In addition, the fluorescence slope in assay [6] was -0.463 (inactive). Also, in [7], the NADPH fluorescence slope is -5.7e-05 (inactive). For the same compound, the slope in [8] is 0.00463 (inactive).

On to `Cn1c(=O)c2c(nc(Oc3ccc4c(c3)OCO4)n2Cc2ccc(F)cc2)n(C)c1=O`, for which the cell count in assay [1] was 691. Besides, the inhibition in [1] was -7.2% (inactive); in assay [3], -27.6% (inactive); in assay [5], 1.9e-07% (inactive); in assay [9], -14.6% (inactive); in assay [10] it was 20.6% (inactive); in assay [11] it was 26.7% (inactive). Moreover, the inhibition of aggregation in [2] is 4.8% (inactive). In addition, the nuclei count in assay [2] came to 108%; in [3], 90.8%. The z-score in assay [4] (setting [14]) was -1.8; in assay [4] (setting [15]) it was -0.122; in assay [4] (setting [16]), -1.44. For the same compound, the fluorescence slope in assay [6] was -0.503 (inactive); in assay [12], 0.00586 (inactive). Also, the NADPH fluorescence slope in assay [7] is -2e-05 (inactive). In addition, the slope in assay [8] was 0.00727 (inactive). For the same compound, in assay [13], the call was inactive.

`COc1ccccc1C1(CC(=O)N2CCOCC2)CCOC(C(C)C)C1` (stereo not given): the cell count in assay [1] turned out to be 506. Further, the inhibition in assay [1] is -6.5% (inactive); in [3], 3.2% (inactive); in [5] it was 5.95% (inactive); in [9], 12.8% (inactive); in assay [10], -1.02% (inactive); in [11], -0.559% (inactive). For the same compound, in [2], the inhibition of aggregation is -10.9% (inactive). Moreover, the nuclei count in assay [2] turned out to be 102%; in [3], 131%. Further, the z-score stood at 0.755 in [4] (setting [14]), 0.316 in [4] (setting [15]) and 1.01 in [4] (setting [16]). Further, the fluorescence slope was -0.414 (inactive) in assay [6] and 0.00519 (inactive) in [12]. Further, the NADPH fluorescence slope in assay [7] is -4.7e-05 (inactive). The slope in assay [8] was 0.00593 (inactive). Besides, the compound was called inactive in assay [13].

Take `COc1c2occc2c(OC)c2c(=O)cc(C)oc12`: in assay [1], the cell count amounted to 555. Besides, the inhibition in assay [1] was -5.1% (inactive); in [3], -78.7% (inactive); in assay [5] it was 21.2% (inactive); in assay [9] it was -3.66% (inactive); in assay [10], 14.8% (inactive); in assay [11], 36% (inactive). Further, the inhibition of aggregation in assay [2] was 13.1% (inactive). For the same compound, the nuclei count in [2] is 103%; in [3], 136%. Also, the z-score is -0.618 in assay [4] (setting [14]), 0.0772 in assay [4] (setting [15]) and -0.0412 in [4] (setting [16]). In addition, the fluorescence slope in assay [6] is -0.445 (inactive). The NADPH fluorescence slope in assay [7] is -4.4e-05 (inactive). Besides, in assay [8], the slope was 0.00425 (inactive).

On to `CCSc1nnc(NC(=O)C(CC)(C(F)(F)F)C(F)(F)F)s1`, for which the cell count in assay [1] was 702. Besides, the inhibition in [1] is 0.2% (inactive); in assay [3], -53.9% (inactive); in assay [5], -9.53% (inactive); in [9], 21.1% (inactive); in [10], -0.9% (inactive); in assay [11], -31.4% (inactive). The inhibition of aggregation in assay [2] was -6.4% (inactive). Moreover, the nuclei count in [2] is 106%; in assay [3], 124%. The figures for the z-score in assay [4] (setting [14]), in assay [4] (setting [15]) and in assay [4] (setting [16]) were 0.12, -0.276 and 0.239, respectively. Moreover, the fluorescence slope is -0.447 (inactive) in assay [6] and 0.00559 (inactive) in assay [12]. In addition, the NADPH fluorescence slope in assay [7] was -4.4e-05 (inactive). The slope in [8] is 0.00447 (inactive). Further, the result in assay [13] was inactive.
